Measured values published in PubChem BioAssay (NCATS).
Unmarked numbers belong to inactive results. Results filed as inconclusive are left out. Activity calls are given as the source filed them. Unless noted, the call rests on the fitted dose curve; in most records, active means well fitted curve in the direction sought with a large enough effect; inconclusive means small, poorly fitted or top-dose-only effect, or another doubt; inactive means no such curve, though single readings can be large; an effect the other way counts as inactive or inconclusive.

Experiments:
[1] = biological target: Cytochrome P450 1A2 (Homo sapiens) (UniProt P05177); experiment: p450-cyp1a2 (AID 410; calls by dose curve; further: potency means the concentration at half of the fitted maximal effect)
Chain of Cytochrome P450 1A2 (Homo sapiens) (P05177 whole entry, looked up): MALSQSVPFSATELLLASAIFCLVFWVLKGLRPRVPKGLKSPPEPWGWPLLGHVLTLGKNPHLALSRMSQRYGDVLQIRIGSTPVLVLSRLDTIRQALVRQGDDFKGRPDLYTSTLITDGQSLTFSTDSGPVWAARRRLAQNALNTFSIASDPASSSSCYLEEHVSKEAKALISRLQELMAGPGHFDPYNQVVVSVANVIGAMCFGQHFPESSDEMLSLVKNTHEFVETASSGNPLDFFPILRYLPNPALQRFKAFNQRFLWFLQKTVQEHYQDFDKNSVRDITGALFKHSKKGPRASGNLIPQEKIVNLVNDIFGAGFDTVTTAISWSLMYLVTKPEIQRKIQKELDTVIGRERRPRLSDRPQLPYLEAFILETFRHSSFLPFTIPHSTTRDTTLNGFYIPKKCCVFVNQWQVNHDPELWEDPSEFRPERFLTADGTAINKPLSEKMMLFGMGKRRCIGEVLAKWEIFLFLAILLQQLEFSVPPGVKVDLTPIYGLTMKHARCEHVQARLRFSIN
Outline: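 O-Demethylation of luciferin 6' methyl ether by human CYP1A2 is monitored as luciferase luminescence. Substrate sits at Km (100uM); enzyme is 20nM. Values are scaled to 57 uM furafylline as maximal inhibition.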

[2] = NFAT Signaling Pathway (AID 444; active means well fitted curve in either direction with a large enough effect, not every such curve was filed as active;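 further: carbachol stimulus at about its EC50 of 1 µM final; on the % scale 0 is the no-effect control and ±100 the full control effect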); conditions: Jurkat NFAT-bla M1, carbachol, beta-lactamase ratio, 5 h; at 7.69 µM (top of the series) unless noted
Outline: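 Jurkat cells with NFAT-driven β-lactamase reporter and co-expressed M1 receptor, stimulated with carbachol (final 1 uM, ~EC50), compound titration, 5 h at 37 °C. CCF4 loaded 1 h at RT; 460/530 nm ratio gave %activity and AC50.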

[3] = Stat Signaling Pathway (AID 446; active means well fitted curve in either direction with a large enough effect, not every such curve was filed as active;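 further: ME-180 cervical cancer cells given 40 pM IL-6 alongside compound; SIE-controlled beta-lactamase reporter measured as 460/530 nm FRET emission ratio; on the % scale 0 is the no-effect control and ±100 the full control effect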); conditions: ME-180 SIE beta-lactamase reporter, IL-6 stimulated, 5 h; at 7.69 µM (top of the series) unless noted
Outline: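 Normalization used AC90 stimulation (300 pM IL-6) and AC90 inhibition (125 nM pan-JAK inhibitor at 40 pM IL-6). The underlying signal is SIE-driven beta-lactamase in ME-180 cells after 5 h IL-6 exposure with compound.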

[4] = biological target: Glucocorticoid receptor (Homo sapiens) (UniProt P04150); experiment: GR-GFP Redistribution (AID 450;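 active means compounds whose dose series gives a full or clear partial fitted curve of increased nuclear translocation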; further: potency means the concentration at half of the fitted maximal effect); conditions: U2OS GR-GFP nuclear translocation, laser cytometry, 2 h
Chain of Glucocorticoid receptor (Homo sapiens) (P04150 whole entry, looked up, the tested form may be a part): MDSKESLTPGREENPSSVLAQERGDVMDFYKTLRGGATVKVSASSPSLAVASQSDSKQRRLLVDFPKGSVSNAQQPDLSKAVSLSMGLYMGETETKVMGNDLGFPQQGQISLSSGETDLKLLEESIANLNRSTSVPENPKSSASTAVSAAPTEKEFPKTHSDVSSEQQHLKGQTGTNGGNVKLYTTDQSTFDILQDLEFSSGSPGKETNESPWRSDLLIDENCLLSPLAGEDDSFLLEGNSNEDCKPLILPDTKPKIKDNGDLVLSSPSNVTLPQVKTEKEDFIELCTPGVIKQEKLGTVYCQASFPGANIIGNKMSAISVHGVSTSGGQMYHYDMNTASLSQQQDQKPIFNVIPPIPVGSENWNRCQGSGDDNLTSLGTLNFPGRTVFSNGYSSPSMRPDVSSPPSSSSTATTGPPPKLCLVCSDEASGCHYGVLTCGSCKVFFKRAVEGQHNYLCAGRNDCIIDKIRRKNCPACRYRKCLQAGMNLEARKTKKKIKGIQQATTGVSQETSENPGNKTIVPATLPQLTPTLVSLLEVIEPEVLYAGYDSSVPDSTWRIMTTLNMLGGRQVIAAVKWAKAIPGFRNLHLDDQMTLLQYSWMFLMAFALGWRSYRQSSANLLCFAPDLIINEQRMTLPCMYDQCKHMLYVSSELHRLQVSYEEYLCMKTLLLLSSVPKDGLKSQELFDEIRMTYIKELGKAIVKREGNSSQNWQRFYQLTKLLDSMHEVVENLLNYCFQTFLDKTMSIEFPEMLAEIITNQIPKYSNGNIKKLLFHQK

[5] = biological target: Glucocorticoid receptor (Homo sapiens) (UniProt P04150); experiment: GR-EFC Redistribution (AID 451; calls by dose curve; further: potency means the concentration at half of the fitted maximal effect); conditions: CHO-K1 GR-EFC translocation, beta-gal luminescence, 2 h
Outline: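 CHO-K1 cells expressing nuclear EA and GR-ED fragments of b-gal; compounds titrated up to 46 uM final, 2 h at 37 C. GR nuclear translocation read as complemented b-gal luminescence after 1 h RT detection.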

[6] = biological target: Mitogen-activated protein kinase 10 (Mus musculus) (UniProt Q61831); experiment: JNK3 AlphaScreen Assay (AID 530; active means well fitted curve in either direction with a large enough effect, not every such curve was filed as active;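 further: kinase came from lysate of stimulated human HepG2 cells; signal reports phosphorylation of biotinylated GST-cJun 1-79 at Ser73 with 10 µM ATP; on the % scale 0 is the no-effect control and ±100 the full control effect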)
Outline: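 Activity was read by AlphaScreen after JNK3-containing HepG2 lysate (cytokine pre-activated) phosphorylated biotinylated GST-cJun with 10 uM ATP at room temperature. Phospho-Ser73 cJun antibody with Protein-A acceptor beads provided detection.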

[7] = biological target: 3',5'-cyclic-AMP phosphodiesterase 4B (Homo sapiens) (UniProt Q07343); experiment: qHTS Assay for Inhibitors of PDE-IV (AID 607; active means well fitted activation curve with a large enough effect in the main read-out, with a control signal flat, not every such curve was filed as active; further: % of control where 0% means no effect)
Outline: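 HEK293 ACTOne cells with CNG channel (1000/well), endogenous PDE4; membrane potential dye, compounds up to 22.9 uM final. Fluorescence Ex 535/Em 590; RO 20-1724 (100 uM final) as reference.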

[8] = biological target: Cytochrome P450 3A4 (Homo sapiens) (UniProt P08684); experiment: qHTS Assay for Inhibitors and Substrates of Cytochrome P450 3A4 (AID 884); further: potency means the concentration at half of the fitted maximal effect; nearly all actives have a fitted effect of over 50% in size
Chain of Cytochrome P450 3A4 (Homo sapiens) (P08684 whole entry, looked up): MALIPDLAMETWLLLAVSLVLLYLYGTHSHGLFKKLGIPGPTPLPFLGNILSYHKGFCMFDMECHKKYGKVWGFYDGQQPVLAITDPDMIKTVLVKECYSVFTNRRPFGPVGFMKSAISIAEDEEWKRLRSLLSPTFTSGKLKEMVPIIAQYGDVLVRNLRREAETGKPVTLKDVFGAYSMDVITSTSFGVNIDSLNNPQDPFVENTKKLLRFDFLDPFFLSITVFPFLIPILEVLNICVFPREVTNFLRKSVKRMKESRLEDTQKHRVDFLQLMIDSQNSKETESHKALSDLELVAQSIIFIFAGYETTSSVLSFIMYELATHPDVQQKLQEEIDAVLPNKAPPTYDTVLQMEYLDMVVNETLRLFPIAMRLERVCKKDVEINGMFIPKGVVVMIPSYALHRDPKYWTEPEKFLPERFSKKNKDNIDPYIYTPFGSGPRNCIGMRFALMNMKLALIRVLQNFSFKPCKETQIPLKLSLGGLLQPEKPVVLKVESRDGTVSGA
Outline: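 Luminescent readout of luciferin produced by CYP3A4 (20 nM) dealkylation of Luciferin-PPXE, 25 uM (its KM). NADPH-driven reaction ran 60 min at RT after 10 min compound preincubation; data scaled to 57 uM ketoconazole as 100% inhibition.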

[9] = biological target: Cytochrome P450 3A4 (Homo sapiens) (UniProt P08684); experiment: qHTS Assay for Activators of Cytochrome P450 3A4 (AID 885); further: nearly all actives have a fitted effect of over 65% in size
Outline: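 Human CYP3A4 dealkylates Luciferin-PPXE to luciferin, which luciferase detection converts to light. Substrate was at its KM (25uM), buffer 200mM KPO4, reaction 60 min at RT.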

[10] = biological target: Cytochrome P450 2C19 (Homo sapiens) (UniProt P33261); experiment: qHTS Assay for Inhibitors and Substrates of Cytochrome P450 2C19 (AID 899); further: potency means the concentration at half of the fitted maximal effect; nearly all actives have a fitted effect of over 60% in size
Chain of Cytochrome P450 2C19 (Homo sapiens) (P33261 whole entry, looked up): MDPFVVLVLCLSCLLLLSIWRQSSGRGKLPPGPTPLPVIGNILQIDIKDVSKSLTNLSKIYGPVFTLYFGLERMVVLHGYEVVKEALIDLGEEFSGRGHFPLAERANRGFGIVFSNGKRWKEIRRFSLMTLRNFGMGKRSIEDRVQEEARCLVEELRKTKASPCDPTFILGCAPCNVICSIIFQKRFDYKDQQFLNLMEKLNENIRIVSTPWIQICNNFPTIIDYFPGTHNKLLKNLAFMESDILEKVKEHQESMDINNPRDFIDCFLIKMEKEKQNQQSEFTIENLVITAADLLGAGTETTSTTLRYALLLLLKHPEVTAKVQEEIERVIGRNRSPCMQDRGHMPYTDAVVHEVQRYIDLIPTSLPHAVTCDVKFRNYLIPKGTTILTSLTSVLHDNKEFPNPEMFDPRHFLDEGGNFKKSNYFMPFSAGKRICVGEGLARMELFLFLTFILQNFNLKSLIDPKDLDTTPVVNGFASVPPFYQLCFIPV
Outline: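 Signal comes from luciferase acting on luciferin released by CYP2C19-mediated hydroxylation of Luciferin-H EGE, 10uM (KM). Assay mix: 5nM enzyme, 50mM KPO4; 60 min at 37C with NADPH regeneration. Data normalized against 57uM ketoconazole.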

[11] = biological target: Dual specificity protein kinase CLK4 (Homo sapiens) (UniProt Q9HAZ1); experiment: qHTS Assay for Inhibitors of CDC-like Kinase 4 (Kinase-Glo Assay) (AID 1770); further: potency means the concentration at half of the fitted maximal effect; nearly all actives have a fitted effect of over 65% in size
Chain of Dual specificity protein kinase CLK4 (Homo sapiens) (Q9HAZ1 whole entry, looked up): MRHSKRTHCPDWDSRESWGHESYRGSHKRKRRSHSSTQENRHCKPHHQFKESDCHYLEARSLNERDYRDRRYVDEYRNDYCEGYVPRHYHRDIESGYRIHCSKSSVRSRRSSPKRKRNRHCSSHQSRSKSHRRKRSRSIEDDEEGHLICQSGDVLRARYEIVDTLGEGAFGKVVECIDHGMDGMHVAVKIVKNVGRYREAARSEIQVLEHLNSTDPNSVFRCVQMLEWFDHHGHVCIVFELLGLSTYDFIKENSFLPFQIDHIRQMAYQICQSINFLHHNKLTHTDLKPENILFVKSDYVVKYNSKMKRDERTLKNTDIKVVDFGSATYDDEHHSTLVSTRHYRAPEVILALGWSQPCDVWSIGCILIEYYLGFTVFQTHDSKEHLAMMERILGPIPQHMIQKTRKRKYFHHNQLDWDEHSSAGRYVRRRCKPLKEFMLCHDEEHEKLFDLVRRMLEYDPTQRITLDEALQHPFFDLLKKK
Outline: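 Readout: Kinase-Glo luminescence from ATP left after a 4.5 h room-temperature reaction of 25 nM Clk4 with 100 uM RS peptide and 1 uM ATP (final). Buffer: 25 mM Tris pH 7.5, 10 mM MgCl2.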

[12] = biological target: Dual specificity protein kinase CLK4 (Homo sapiens) (UniProt Q9HAZ1); experiment: qHTS Assay for Inhibitors of CDC-like Kinase 4 (ADP-Glo Assay) (AID 1771); further: potency means the concentration at half of the fitted maximal effect; nearly all actives have a fitted effect of over 70% in size
Outline: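 Compounds are pin-transferred onto substrate mix (100 uM RS peptide, 1 uM ATP), then 25 nM Clk4 is added. After 1 hr at room temperature, ADP-Glo reagent runs 45 min, detection reagent 30 min, then luminescence is read.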

[13] = biological target: Dual specificity protein kinase CLK4 (Homo sapiens) (UniProt Q9HAZ1); experiment: qHTS Assay for Inhibitors of CDC-like Kinase 4 (ADP-FP Assay) (AID 1795); further: potency means the concentration at half of the fitted maximal effect; nearly all actives have a fitted effect of over 60% in size
Outline: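 FP readout: Orange Transcreener ADP2 tracer (4 nM) plus ADP antibody, read after 30 min at room temperature. Kinase step: 6.25 nM Clk4, 100 uM RS peptide, 1 uM ATP, pH 7.5, 1 h.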

[14] = biological target: Ubiquitin carboxyl-terminal hydrolase 1 (Homo sapiens) (UniProt O94782); experiment: Inhibitors of USP1/UAF1: Pilot qHTS (AID 504865);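 further: rhodamine fluorescence freed from ubiquitin-rhodamine substrate followed over time; top concentration of the series differs between compounds; on the % scale 0 is the no-effect control and ±100 the full control effect; nearly all actives have a fitted effect of over 35% in size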
Chain of Ubiquitin carboxyl-terminal hydrolase 1 (Homo sapiens) (O94782 whole entry, looked up): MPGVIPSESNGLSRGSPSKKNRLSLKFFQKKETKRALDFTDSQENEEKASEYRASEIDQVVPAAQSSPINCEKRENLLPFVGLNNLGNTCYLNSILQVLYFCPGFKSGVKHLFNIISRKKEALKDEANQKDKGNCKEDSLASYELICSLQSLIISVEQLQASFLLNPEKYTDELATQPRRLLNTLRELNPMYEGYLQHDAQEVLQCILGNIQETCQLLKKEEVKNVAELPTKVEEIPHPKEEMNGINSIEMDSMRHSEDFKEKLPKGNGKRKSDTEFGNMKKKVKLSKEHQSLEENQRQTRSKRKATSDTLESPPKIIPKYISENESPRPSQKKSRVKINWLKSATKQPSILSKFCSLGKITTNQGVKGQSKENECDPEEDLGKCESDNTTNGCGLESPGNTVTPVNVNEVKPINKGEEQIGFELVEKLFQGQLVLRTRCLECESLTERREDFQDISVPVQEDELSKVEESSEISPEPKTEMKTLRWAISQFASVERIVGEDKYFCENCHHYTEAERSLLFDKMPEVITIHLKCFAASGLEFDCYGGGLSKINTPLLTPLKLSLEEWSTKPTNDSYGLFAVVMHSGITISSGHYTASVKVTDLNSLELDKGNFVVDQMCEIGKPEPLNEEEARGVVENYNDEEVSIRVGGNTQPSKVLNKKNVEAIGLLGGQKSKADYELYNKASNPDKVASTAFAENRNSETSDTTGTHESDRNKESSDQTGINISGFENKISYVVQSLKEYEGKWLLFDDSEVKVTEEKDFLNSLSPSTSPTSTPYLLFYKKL
Outline: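 1nM USP1/UAF1 + cpd, 15 min RT; start w/ Ub-Rho 150nM final; kinetic FL 480/540 nm, 6 reads q60 s. Buffer 50mM HEPES pH 7.8, 0.5mM EDTA, 1mM TCEP, 0.01% Tween-20, 0.1 mg/ml BSA.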

[15] = biological target: Calcium and integrin-binding protein 1 (Homo sapiens) (UniProt Q99828); experiment: Primary qHTS for Identification of Calcium Integrin Binding Protein 1 (CIB1) Competitor (AID 1508620);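 further: GST tagged CIB1 binding a fluorescein labelled alphaIIb integrin peptide tracer; top concentration of the series differs between compounds; on the % scale 0 is the no-effect control and ±100 the full control effect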
Chain of Calcium and integrin-binding protein 1 (Homo sapiens) (Q99828 whole entry, looked up): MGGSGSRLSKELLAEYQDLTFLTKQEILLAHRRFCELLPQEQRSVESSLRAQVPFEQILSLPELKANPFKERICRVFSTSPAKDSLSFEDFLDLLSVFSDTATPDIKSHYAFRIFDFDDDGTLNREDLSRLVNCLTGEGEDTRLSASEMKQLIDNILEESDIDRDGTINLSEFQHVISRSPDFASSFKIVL
Outline: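 Fluorescence polarization competition: GST-tagged CIB1 (1 uM final) preincubated with compound 15 min at room temperature, then FITC-labelled alphaIIb peptide (100 nM final) added. After 15 min at room temperature, polarization read at Ex 480/Em 540.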

[16] = Primary qHTS for small molecule stabilizers of the endoplasmic reticulum resident proteome: Secreted ER Calcium Modulated Protein (SERCaMP) assay (AID 1508630); further: on the % scale 0 is the no-effect control and ±100 the full control effect
Outline: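 The SH-SY5Y reporter protocol was run at 3 concentrations up to 38.3 uM (primary) or 11 concentrations (follow-up): 16 h compound, 100 nM thapsigargin for 4 h, then extracellular luciferase luminescence.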

[17] = biological target: Lysosomal acid glucosylceramidase (Homo sapiens) (UniProt P04062); experiment: Glucocerebrosidase-p2 (AID 348; in the data active means potency below about 10 µM; further: potency means the concentration at half of the fitted maximal effect); conditions: purified GBA, blue fluorogenic substrate, 40 min
Chain of Lysosomal acid glucosylceramidase (Homo sapiens) (P04062 whole entry, looked up): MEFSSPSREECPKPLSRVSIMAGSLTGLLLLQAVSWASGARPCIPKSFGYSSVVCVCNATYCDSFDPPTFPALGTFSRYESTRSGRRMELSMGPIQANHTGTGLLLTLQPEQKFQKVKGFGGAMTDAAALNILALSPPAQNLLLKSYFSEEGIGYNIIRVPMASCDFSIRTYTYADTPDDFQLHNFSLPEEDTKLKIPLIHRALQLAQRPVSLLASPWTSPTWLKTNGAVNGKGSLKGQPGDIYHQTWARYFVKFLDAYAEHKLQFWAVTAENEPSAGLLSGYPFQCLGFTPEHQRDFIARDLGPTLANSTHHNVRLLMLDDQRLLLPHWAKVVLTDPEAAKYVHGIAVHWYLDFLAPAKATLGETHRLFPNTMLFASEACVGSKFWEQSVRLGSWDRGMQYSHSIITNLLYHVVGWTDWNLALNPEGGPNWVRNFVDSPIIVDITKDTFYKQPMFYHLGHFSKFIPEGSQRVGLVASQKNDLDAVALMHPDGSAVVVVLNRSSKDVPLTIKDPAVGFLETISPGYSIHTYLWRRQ
Outline: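 Normal human glucocerebrosidase (0.2 nM) with blue fluorogenic substrate (80 uM final) in citrate/phosphate pH 5.9 with 10mM sodium taurocholate, 0.01% tween-20; 40 min RT, NaOH/glycine stop; fluorescence Ex 365/Em 440; AC50 from a titration from 0.6 nM upwards.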

[18] = AP1 Signaling Pathway (AID 357; active means well fitted curve in either direction with a large enough effect, not every such curve was filed as active); conditions: ME-180 (cervical carcinoma) AP-1-bla reporter, EGF-induced, beta-lactamase ratio, 5 h; at 7.69 µM (top of the series) unless noted
Outline: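 Read-out was the 460nm/530nm emission ratio (excitation 405nm) after CCF4 loading for 2.5 hours at room temperature. Cells carried an AP-1-driven beta-lactamase reporter, were stimulated with EC50 EGF plus compound for 5 hours, and AC50 values came from titrations.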

[19] = biological target: Cytochrome P450 2D6 (Homo sapiens) (UniProt P10635); experiment: qHTS Assay for Inhibitors and Substrates of Cytochrome P450 2D6 (AID 891); further: potency means the concentration at half of the fitted maximal effect; nearly all actives have a fitted effect of over 60% in size
Chain of Cytochrome P450 2D6 (Homo sapiens) (P10635 whole entry, looked up): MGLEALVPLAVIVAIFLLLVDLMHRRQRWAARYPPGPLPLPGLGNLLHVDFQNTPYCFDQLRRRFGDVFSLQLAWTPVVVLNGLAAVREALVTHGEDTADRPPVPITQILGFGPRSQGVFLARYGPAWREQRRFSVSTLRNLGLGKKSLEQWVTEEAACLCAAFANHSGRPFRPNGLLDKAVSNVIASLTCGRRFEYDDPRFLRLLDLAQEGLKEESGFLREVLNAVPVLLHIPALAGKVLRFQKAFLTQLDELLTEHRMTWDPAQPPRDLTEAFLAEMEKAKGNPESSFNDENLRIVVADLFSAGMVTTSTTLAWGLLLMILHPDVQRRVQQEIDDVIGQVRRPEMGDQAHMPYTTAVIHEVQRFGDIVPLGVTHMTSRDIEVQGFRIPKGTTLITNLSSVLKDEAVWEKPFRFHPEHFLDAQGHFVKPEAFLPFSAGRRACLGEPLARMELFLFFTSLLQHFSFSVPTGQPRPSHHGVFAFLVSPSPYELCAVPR
Outline: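 Luminescent read-out of luciferin formed by 5 nM human CYP2D6 demethylating 30 uM Luciferin-ME EGE (Km level) over 60 min at room temperature after NADPH regeneration addition. Data normalized to full inhibition by 1.43 uM quinidine.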

[20] = biological target: Rap guanine nucleotide exchange factor 3 (Homo sapiens) (UniProt O95398); experiment: Confirmatory qHTS for agonist of cAMP-regulated guanine nucleotide exchange factor 3 (EPAC1) (AID 1645881);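 further: EPAC1 catalysed release of BODIPY-GDP from Rap1B seen as fluorescence loss; 100% = effect of cAMP agonist control; nearly all actives have a fitted effect of over 75% in size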
[21] = biological target: Rap guanine nucleotide exchange factor 4 (Homo sapiens) (UniProt Q8WZA2); experiment: Confirmatory qHTS for agonist of cAMP-regulated guanine nucleotide exchange factor 4 (EPAC2) (AID 1645884);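 further: nucleotide exchange releases bodipy-GDP from Rap1 and this lowers its fluorescence; on the % scale 0 is the no-effect control and ±100 the full control effect; nearly all actives have a fitted effect of over 65% in size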

c1cncc(CNc2ncnc3ccc(-c4ccoc4)cc23)c1
Potency [1]: 316 nM (active) | activity change, negative = inhibition [2]: 2.59% | activity, negative = inhibition [3]: -13.4% | Potency [4]: > 46 µM | Potency [5]: > 46 µM | outcome [6]: inactive | Potency [7]: inactive | Potency [8]: 1.58 µM (active) | Potency [9]: inactive | Potency [10]: 25.1 nM (active) | Potency [11]: 2.82 µM (active) | Potency [12]: 1.58 µM (active) | Potency [13]: 0.794 µM (active) | Potency [14]: inactive | Potency [15]: inactive | Potency [16]: inactive

CN(Cc1ccco1)c1ncnc2ccc(-c3ccccc3Cl)cc12
Potency [17]: > 11.4 µM | activity change, negative = inhibition [18]: -12% | Potency [1]: 2000 nM (active) | activity change, negative = inhibition [2]: -13.6% | activity, negative = inhibition [3]: 11.7% | Potency [4]: > 46 µM | Potency [5]: > 46 µM | outcome [6]: inactive | Potency [9]: inactive | Potency [19]: 7.94 µM (active) | Potency [10]: 3160 nM (active) | Potency [11]: 14.1 µM (active) | Potency [12]: 14.1 µM (active) | Potency [13]: 4.47 µM (active) | Potency [14]: inactive | Potency [15]: inactive | Potency [16]: inactive | outcome [20]: inactive | outcome [21]: inactive

Clc1ccccc1-c1ccc2ncnc(NCc3cccnc3)c2c1
Potency [17]: > 11.4 µM | activity change, negative = inhibition [18]: 2.12% | Potency [1]: 158 nM (active) | activity change, negative = inhibition [2]: 13.8% | activity, negative = inhibition [3]: -5.2% | Potency [4]: > 46 µM | Potency [5]: > 46 µM | outcome [6]: inactive | Potency [8]: 2 µM (active) | Potency [9]: inactive | Potency [19]: 6.31 µM (active) | Potency [11]: 10 µM (active) | Potency [12]: 11.2 µM (active) | Potency [13]: 10 µM (active) | Potency [14]: inactive | Potency [15]: inactive | Potency [16]: inactive
